Laboratory results from PubChem BioAssay (NCI).
Compounds without any hit were thinned out: in the full panel of roughly 83,000, 20% have a hit.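 Single-concentration screen, 48 h exposure, 96-well plates. Endpoint: percent growth. Below 10 = active.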 The source made the active and inactive calls.

Key:
Assay in all cases: NCI-60 one-dose screen, 48 h (100 = growth as untreated, 0 = no growth, -100 = all killed)
Settings in all cases: 10 µM unless noted
SR leukemia = test system: SR leukemia
RPMI-8226 leukemia = test system: RPMI-8226 leukemia
OVCAR-8 ovarian = test system: OVCAR-8 ovarian
OVCAR-5 ovarian = test system: OVCAR-5 ovarian
OVCAR-4 ovarian = test system: OVCAR-4 ovarian
SK-OV-3 ovarian = test system: SK-OV-3 ovarian
IGROV1 ovarian = test system: IGROV1 ovarian
OVCAR-3 ovarian = test system: OVCAR-3 ovarian
HS 578T breast = test system: HS 578T breast
NCI/ADR-RES ovarian = test system: NCI/ADR-RES ovarian
T-47D breast = test system: T-47D breast
BT-549 breast = test system: BT-549 breast
MDA-MB-435 melanoma = test system: MDA-MB-435 melanoma
SW-620 colon = test system: SW-620 colon
MCF7 breast = test system: MCF7 breast
HCT-116 colon = test system: HCT-116 colon
HCC-2998 colon = test system: HCC-2998 colon
KM12 colon = test system: KM12 colon

Measured: growth

N=C(N)c1ccc(-c2ccc(-c3ccc(Cl)cc3Cl)s2)nc1
active: SR leukemia 5.54% | RPMI-8226 leukemia 0.186% | SW-620 colon -63.6% | MCF7 breast -30.5% | HCT-116 colon -69.5% | HCC-2998 colon -33% | KM12 colon -31.5%
inactive: OVCAR-8 ovarian 36.2% | OVCAR-5 ovarian 80.2% | OVCAR-4 ovarian 98.2% | SK-OV-3 ovarian 91.3% | IGROV1 ovarian 50.6% | OVCAR-3 ovarian 64.4% | HS 578T breast 90.1% | NCI/ADR-RES ovarian 96.7% | T-47D breast 81.2% | BT-549 breast 105% | MDA-MB-435 melanoma 62.5%

CCOC(=O)C1=C(c2ccccc2)N=C2N(c3ccccc3)N=C(C(C)=O)N2C1c1ccc(Br)cc1 (stereo not drawn)
inactive: SR leukemia 81.8% | RPMI-8226 leukemia 77.8% | OVCAR-8 ovarian 93.9% | OVCAR-5 ovarian 104% | OVCAR-4 ovarian 104% | SK-OV-3 ovarian 112% | IGROV1 ovarian 88% | OVCAR-3 ovarian 102% | HS 578T breast 83.2% | NCI/ADR-RES ovarian 103% | T-47D breast 79.8% | BT-549 breast 98.3% | MDA-MB-435 melanoma 101% | SW-620 colon 97% | MCF7 breast 89.2% | HCT-116 colon 84.7% | HCC-2998 colon 103% | KM12 colon 94.9%

C=C(C)[C@@H]1CC[C@]2(C(=O)NC(C)=O)CC[C@]3(C)[C@H](CC[C@@H]4[C@@]5(C)CCCNC(C)(C)[C@@H]5CC[C@]43C)[C@@H]12
active: SR leukemia -24.5% | RPMI-8226 leukemia -30.3% | OVCAR-3 ovarian -34.3% | MDA-MB-435 melanoma -88.7% | SW-620 colon -50% | MCF7 breast -17.3% | HCT-116 colon -69.7% | HCC-2998 colon -58.3% | KM12 colon -2.16%
inactive: OVCAR-8 ovarian 17.5% | OVCAR-5 ovarian 67.9% | OVCAR-4 ovarian 33.9% | SK-OV-3 ovarian 68.6% | IGROV1 ovarian 20.4% | HS 578T breast 52.3% | NCI/ADR-RES ovarian 29.4% | T-47D breast 17.6% | BT-549 breast 63.1%

CNC(=O)c1cc(Oc2ccc3nc(NC(=O)NC(C)C)sc3c2)ccn1
active: MDA-MB-435 melanoma 0.517%
inactive: SR leukemia 30.4% | RPMI-8226 leukemia 73.2% | OVCAR-8 ovarian 88.4% | OVCAR-5 ovarian 117% | OVCAR-4 ovarian 77.8% | SK-OV-3 ovarian 87% | IGROV1 ovarian 86.7% | OVCAR-3 ovarian 97.4% | HS 578T breast 74.6% | NCI/ADR-RES ovarian 65% | T-47D breast 64.3% | BT-549 breast 86.5% | SW-620 colon 53.2% | MCF7 breast 53.9% | HCT-116 colon 57.7% | HCC-2998 colon 79.3% | KM12 colon 39.3%

COc1cc(OCc2cccc(-c3ccccc3)c2C)cc(OC)c1CN1CCCCC1C(=O)NCCOCCOCCN (stereo not drawn)
active: SR leukemia -26% | MDA-MB-435 melanoma -72.8%
inactive: RPMI-8226 leukemia 13.4% | OVCAR-8 ovarian 82.8% | OVCAR-5 ovarian 101% | OVCAR-4 ovarian 53.3% | SK-OV-3 ovarian 104% | IGROV1 ovarian 70% | OVCAR-3 ovarian 85% | HS 578T breast 84.5% | NCI/ADR-RES ovarian 103% | T-47D breast 71.2% | BT-549 breast 84.7% | SW-620 colon 61.2% | MCF7 breast 51.3% | HCT-116 colon 22.8% | HCC-2998 colon 88% | KM12 colon 78.9%

O=C(CNc1ncco1)Nc1ccc(S(=O)(=O)c2ccc(NC(=O)CNc3ncco3)cc2)cc1
active: SR leukemia -0.678% | OVCAR-8 ovarian -80.7% | IGROV1 ovarian -10.3% | HS 578T breast -4.97% | NCI/ADR-RES ovarian -12.5% | MDA-MB-435 melanoma 3.01% | SW-620 colon -82% | HCT-116 colon -80.7%
inactive: RPMI-8226 leukemia 11.2% | OVCAR-5 ovarian 28.5% | OVCAR-4 ovarian 17.5% | SK-OV-3 ovarian 76.1% | OVCAR-3 ovarian 104% | T-47D breast 29.3% | BT-549 breast 43.9% | MCF7 breast 18.9% | HCC-2998 colon 76.4% | KM12 colon 94.8%

CN(C)c1ccc(Cc2cc(-c3ccccc3)nn(C/C(=N/O)c3ccccc3)c2=O)cc1
inactive: SR leukemia 46.3% | RPMI-8226 leukemia 28.2% | OVCAR-8 ovarian 57.2% | OVCAR-5 ovarian 89.7% | OVCAR-4 ovarian 55.1% | SK-OV-3 ovarian 94.6% | IGROV1 ovarian 68.5% | OVCAR-3 ovarian 56.2% | HS 578T breast 83.1% | NCI/ADR-RES ovarian 44.1% | T-47D breast 11.8% | BT-549 breast 61.2% | MDA-MB-435 melanoma 38% | SW-620 colon 62.1% | MCF7 breast 29.1% | HCT-116 colon 46% | HCC-2998 colon 81.2% | KM12 colon 31.8%

Oc1cccc2c1NCCC2
active: OVCAR-3 ovarian 4.94% | HCT-116 colon 8.94%
inactive: SR leukemia 27.2% | RPMI-8226 leukemia 14.9% | OVCAR-8 ovarian 19.9% | OVCAR-5 ovarian 44.7% | OVCAR-4 ovarian 17.9% | SK-OV-3 ovarian 20.4% | IGROV1 ovarian 18.3% | HS 578T breast 24.3% | NCI/ADR-RES ovarian 23.7% | T-47D breast 22.1% | BT-549 breast 39.1% | MDA-MB-435 melanoma 15.4% | SW-620 colon 19.9% | MCF7 breast 13.1% | HCC-2998 colon 32.8% | KM12 colon 20.7%

C=C1CC[C@@H]2[C@](C)(COC(C)=O)[C@H](OC(C)=O)CC[C@@]2(C)[C@@H]1CC(Nc1ccc(S(=O)(=O)Nc2nccc(C)n2)cc1)C1=CCOC1=O (stereo partly drawn)
active: SR leukemia 0.793% | RPMI-8226 leukemia -5.56% | OVCAR-3 ovarian -45% | BT-549 breast -2.66% | MDA-MB-435 melanoma 0.231% | SW-620 colon -49.6% | MCF7 breast 0.135% | HCT-116 colon -32.2%
inactive: OVCAR-8 ovarian 10.5% | OVCAR-5 ovarian 26.9% | OVCAR-4 ovarian 32.3% | SK-OV-3 ovarian 101% | IGROV1 ovarian 25.8% | HS 578T breast 68.6% | NCI/ADR-RES ovarian 20.9% | T-47D breast 69.1% | HCC-2998 colon 68.2% | KM12 colon 13.2%

Cc1csc(Nc2nc(-c3cccc(Cl)c3)nc(C(Cl)(Cl)Cl)n2)n1
inactive: SR leukemia 58.9% | RPMI-8226 leukemia 13.8% | OVCAR-8 ovarian 58.6% | OVCAR-5 ovarian 46.8% | OVCAR-4 ovarian 70.1% | SK-OV-3 ovarian 70.8% | IGROV1 ovarian 83.1% | HS 578T breast 43.5% | NCI/ADR-RES ovarian 51.6% | BT-549 breast 96.8% | MDA-MB-435 melanoma 54.1% | SW-620 colon 42.4% | MCF7 breast 20.7% | HCT-116 colon 37.9% | KM12 colon 13.8%
active: OVCAR-3 ovarian -18.4% | T-47D breast 5.33% | HCC-2998 colon 7.13%

c1ccc2[nH]c(-c3ccc(-c4nccc5c4[nH]c4ccccc45)cc3)nc2c1
active: SR leukemia -4.29% | OVCAR-3 ovarian -24.2%
inactive: RPMI-8226 leukemia 61.1% | OVCAR-8 ovarian 16.5% | OVCAR-5 ovarian 129% | OVCAR-4 ovarian 23% | SK-OV-3 ovarian 104% | IGROV1 ovarian 94.5% | HS 578T breast 73.7% | NCI/ADR-RES ovarian 62.6% | T-47D breast 34.4% | BT-549 breast 73.7% | MDA-MB-435 melanoma 59.7% | SW-620 colon 68.5% | MCF7 breast 30.4% | HCT-116 colon 16.3% | HCC-2998 colon 74% | KM12 colon 76.6%

COc1ccc(-n2c(=O)n(-c3ccc(-c4nc5ccc(F)cc5s4)cc3)c(=O)c3cccnc32)cc1
inactive: SR leukemia 104% | RPMI-8226 leukemia 91.6% | OVCAR-8 ovarian 93.1% | OVCAR-5 ovarian 108% | OVCAR-4 ovarian 104% | SK-OV-3 ovarian 86.6% | IGROV1 ovarian 90.5% | OVCAR-3 ovarian 106% | HS 578T breast 101% | NCI/ADR-RES ovarian 103% | T-47D breast 73.5% | BT-549 breast 99.7% | MDA-MB-435 melanoma 102% | SW-620 colon 106% | MCF7 breast 92.2% | HCT-116 colon 91.5% | HCC-2998 colon 91.4% | KM12 colon 102%

COC(CCP(=O)(c1ccccc1)c1ccccc1)(C(=O)c1ccccc1)c1ccccc1 (stereo not drawn)
active: SR leukemia -8.14% | RPMI-8226 leukemia 4.88% | IGROV1 ovarian -19.4%
inactive: OVCAR-8 ovarian 77% | OVCAR-5 ovarian 84.1% | OVCAR-4 ovarian 61.3% | SK-OV-3 ovarian 83.5% | OVCAR-3 ovarian 77.1% | HS 578T breast 83.5% | NCI/ADR-RES ovarian 57.7% | T-47D breast 47.6% | BT-549 breast 60.4% | MDA-MB-435 melanoma 71.4% | SW-620 colon 76% | MCF7 breast 35.1% | HCT-116 colon 45.5% | HCC-2998 colon 72.7% | KM12 colon 57.3%

O=c1n(C2OC(CO)C(O)C2O)ccc2nccn12 (stereo not drawn)
inactive: SR leukemia 88.2% | RPMI-8226 leukemia 114% | OVCAR-8 ovarian 92% | OVCAR-5 ovarian 115% | OVCAR-4 ovarian 117% | SK-OV-3 ovarian 117% | IGROV1 ovarian 113% | OVCAR-3 ovarian 107% | HS 578T breast 101% | NCI/ADR-RES ovarian 113% | T-47D breast 118% | BT-549 breast 121% | MDA-MB-435 melanoma 102% | SW-620 colon 94.4% | MCF7 breast 94.1% | HCT-116 colon 112% | HCC-2998 colon 110% | KM12 colon 103%

Cc1nc2c(c(-c3ccccc3)n1)Cc1c(ccc3ccccc13)O2
inactive: SR leukemia 107% | RPMI-8226 leukemia 87% | OVCAR-8 ovarian 95.1% | OVCAR-5 ovarian 93.1% | OVCAR-4 ovarian 99.4% | SK-OV-3 ovarian 96.4% | IGROV1 ovarian 118% | OVCAR-3 ovarian 99.1% | HS 578T breast 83.3% | NCI/ADR-RES ovarian 98% | T-47D breast 84.6% | BT-549 breast 90% | MDA-MB-435 melanoma 119% | SW-620 colon 96.4% | MCF7 breast 89.1% | HCT-116 colon 90.6% | HCC-2998 colon 111% | KM12 colon 89.1%

CN1CCN(CC(=O)N(C)c2ccc(N=C(c3ccccc3)c3c(O)[nH]c4ccc([N+](=O)[O-])cc34)cc2)CC1
inactive: SR leukemia 19.4% | RPMI-8226 leukemia 82.7% | OVCAR-8 ovarian 79.6% | OVCAR-5 ovarian 122% | OVCAR-4 ovarian 57.7% | SK-OV-3 ovarian 14.4% | IGROV1 ovarian 49.3% | OVCAR-3 ovarian 73.6% | HS 578T breast 18.2% | NCI/ADR-RES ovarian 90.8% | T-47D breast 89.7% | BT-549 breast 64.4% | MDA-MB-435 melanoma 23.5% | SW-620 colon 48.4% | MCF7 breast 21.9% | HCT-116 colon 24% | HCC-2998 colon 78.7% | KM12 colon 13.1%
